Screens as filed in PubChem BioAssay.
G9a block = G9a (human) methyltransferase inhibition | Q96KQ7 | G9a H3K9 monomethylation, AlphaScreen, 2 h | Potency, µM (series often up to 102 µM), inactives show top-dose activity, negative = inhibition, hits mostly inhibitors | hit rate 8.8% among 350,000; note: potency is the fitted concentration of half-maximal effect; % is set by controls: 0 for no effect and ±100 for the full control effect; nearly all actives have a fitted effect of over 75% in size
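G9a (20 nM) was preincubated 15 min with compound, then reacted 2 h at room temperature with 500 nM biotin-H3K9 peptide and 20 µM SAM. Monomethyl-H3K9 detected by AlphaScreen using anti-H3K9me1 antibody.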
BAZ2B inh = inhibitors of human BAZ2B bromodomain. AID 504333. Potency, µM (top dose mostly 114 µM), inactives show at the top dose activity change, negative = inhibition, actives largely listed as inhibitors. AlphaScreen BAZ2B-H3K14Ac peptide displacement. Q9UIF8. hit rate 4.4% among 360,000; note: potency is the fitted concentration of half-maximal effect; % is set by controls: 0 for no effect and ±100 for the full control effect; nearly all actives have a fitted effect of over 60% in size
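BAZ2B 50 nM plus b-H3(5-23)K14Ac 50 nM, PBS pH 7.4/0.01% Tween-20, 30 min RT; compound added (max 110 uM), 30 min RT; streptavidin donor/Ni-chelate acceptor beads 10 ug/mL final, 20 min dark; AlphaScreen read.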
CtBP-E1A inh = blocks the CtBP interaction with E1A; AlphaScreen GST-E1A/His-CtBP binding, 1536-well; hits give low values; activity change, % (no concentration beside the values); hit rate 0.49% among 340,000; in the data active = activity change below about -65%; inconclusive = mostly about -30% to -63%; note: % is set by controls: 0 for no effect and ±100 for the full control effect
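Homogeneous bead-based format: GST-tagged E1A captured on glutathione donor beads, His-tagged CtBP on nickel acceptor beads; compounds precede bead addition by 2 h at 37 °C.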
Six1-Eya2 inh = Six1/Eya2 interaction inhibition; AID 651725; hit rate 0.56% among 360,000; AlphaScreen GST-Six1/His-Eya2 binding, biochemical; hits give low values; Q15475+O00167; activity change, % (no concentration beside the values); in the data active = activity change below about -65%; inconclusive = mostly about -30% to -63%; note: % is set by controls: 0 for no effect and ±100 for the full control effect
Target sequence (O00167 whole entry, looked up): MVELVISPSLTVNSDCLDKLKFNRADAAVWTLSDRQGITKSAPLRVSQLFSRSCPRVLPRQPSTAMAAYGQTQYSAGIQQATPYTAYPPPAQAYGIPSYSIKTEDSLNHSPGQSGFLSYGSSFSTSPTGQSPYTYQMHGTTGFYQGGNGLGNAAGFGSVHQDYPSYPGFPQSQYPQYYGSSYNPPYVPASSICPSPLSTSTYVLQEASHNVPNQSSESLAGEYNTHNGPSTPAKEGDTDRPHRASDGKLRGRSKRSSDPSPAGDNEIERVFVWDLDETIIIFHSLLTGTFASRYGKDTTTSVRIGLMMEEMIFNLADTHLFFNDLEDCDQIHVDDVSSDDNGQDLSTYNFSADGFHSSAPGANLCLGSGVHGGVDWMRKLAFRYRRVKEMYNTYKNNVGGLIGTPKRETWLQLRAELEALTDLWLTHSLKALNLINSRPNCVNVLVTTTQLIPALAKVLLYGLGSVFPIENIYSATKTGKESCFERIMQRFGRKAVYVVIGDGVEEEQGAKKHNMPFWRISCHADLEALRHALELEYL
Target sequence (Q15475 whole entry, looked up): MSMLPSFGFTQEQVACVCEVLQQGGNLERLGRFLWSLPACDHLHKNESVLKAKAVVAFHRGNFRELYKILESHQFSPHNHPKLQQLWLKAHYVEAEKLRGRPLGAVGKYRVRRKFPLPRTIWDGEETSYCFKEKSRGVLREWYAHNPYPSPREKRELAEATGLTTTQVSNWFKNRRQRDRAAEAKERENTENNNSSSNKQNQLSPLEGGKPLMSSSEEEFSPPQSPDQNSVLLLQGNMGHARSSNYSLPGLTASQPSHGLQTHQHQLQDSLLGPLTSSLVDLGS
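Homogeneous AlphaScreen proximity assay pairing GST-Six1 with His-tagged Eya2 (added as 5X mix: 250 nM and 500 nM) in 50 mM Tris pH 8.0, 300 mM NaCl, 1 mM TCEP. Glutathione donor and nickel acceptor beads; 1 h, 37 °C, dark.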
HP1b chromo inh = blocks HP1-beta chromodomain binding to methylated histone tails. P83916. AlphaScreen HP1-beta / biotin-H3K9me3 peptide binding. Potency, µM (titrated, usually from 114 µM), for the others: top-dose activity change, negative = inhibition, hits mostly inhibitors. hit rate 0.56% among 390,000; note: potency is the fitted concentration of half-maximal effect; nearly all actives have a fitted effect of over 70% in size
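Compound inhibition of the preformed complex between 50 nM HP1-beta and 50 nM biotinylated H3K9me3 peptide was read by AlphaScreen. Buffer was PBS pH 7.4 with 0.01% Tween-20. Incubations ran 30 min at room temperature, with 10 ug/mL donor/acceptor beads.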
JMJD2A Tudor = blocks the human JMJD2A Tudor domain; AID 504339; hit rate 4.4% among 390,000; Potency, µM (highest dose often 114 µM), without a hit: at the top dose activity change, negative = inhibition, usual class: inhibitors; AlphaScreen JMJD2A-Tudor / H3K4me3 peptide binding; O75164; note: potency is the fitted concentration of half-maximal effect; % is set by controls: 0 for no effect and ±100 for the full control effect; nearly all actives have a fitted effect of over 50% in size
Active calls of the source: *; ? = inconclusive; . = not tested or not shown; ! = a repeat was not active; [ ] = dose if it differs, or a comment. Sampled rows, rich in hits. Any-hit rate of the full collection: about 10%. Unless noted, calls come from the whole dose curve; as a rule, active = well fitted inhibition curve with a large enough effect; inconclusive = small, poorly fitted or top-dose-only effect; inactive = no such curve, though single readings can be large or run the other way.

SMILES	G9a block	BAZ2B inh	CtBP-E1A inh	Six1-Eya2 inh	HP1b chromo inh	JMJD2A Tudor
Nc1c(C(=O)NCc2ccco2)c2nc3ccccc3nc2n1CCN1CCOCC1	50µM*	8%	-73*	?	59%	-10%
COc1cc(CNCCc2ccc3c(c2)OCO3)ccc1O	0%[0.501 µM]	2%	4	-2	37%	-15%
O=C1NC(=O)N(c2ccccc2)C(=O)/C1=C\c1ccc2c3c(cccc13)CC2	7.1µM*	?	.	.	.	.
COc1ccc(CCCc2nnc(SCC(=O)Nc3ccc(C)c(C)c3)o2)cc1	22µM*	-26%	-23	1	3%	?
c1cc2c(c(NC3=NCCN3)c1)CCCC2	19%[59 µM]	.	.	.	.	.
CCN(CCCNS(=O)(=O)c1ccc2c(c1)oc(=O)n2C)c1cccc(C)c1	14µM*	-32%	-26	-25	?	16µM*
Cc1cc(Cl)ccc1C(=O)C1CCCN(Cc2ccon2)C1 (stereo not drawn)	16%	-5%	6	-2	34%	-9%
Nn1c(Cc2cccc3ccccc23)n[nH]c1=S	3.5µM*	-34%	.	3	?	10µM*
CCCN(CCC)[C@@H]1CCc2c(F)ccc(O)c2C1	50µM*	.	.	.	.	.
CCOc1cc(C=O)ccc1O	.	.	2	1	23%	-20%
Cn1c(O)c(C(c2ccccn2)c2c(O)n(C)c(=S)n(C)c2=O)c(=O)n(C)c1=S	4µM*	5µM*	-29	?	7%	4µM*
COc1cc(CN2C(=O)NC(=O)C3(Cc4cc(C)ccc4N(C)C3)C2=O)cc(OC)c1 (stereo not drawn)	?	-35%	0	-2	23%	-32%
NCC#Cc1ccccc1	31%[12.7 µM]	.	.	.	.	.
C=CCN1C(=O)NC(=O)/C(=C/c2cnc(SC)nc2)C1=O	?	4%	6	0	-49%	79µM*
COc1cc(/C=C2/SC(=S)N(Cc3ccccc3)C2=O)ccc1OCC(=O)O	5%[0.501 µM]	56µM*	-17	-18	-12%	?
CC(C)C1(C)N=C(c2ncccc2C(=O)O)NC1=O (stereo not drawn)	32µM*	28µM*	8	-11	-3%	22µM*
CC(C)C1(C)N=C(c2nc3ccccc3cc2C(=O)O)NC1=O (stereo not drawn)	8%[2.33 µM]	-36%	10	4	30%	-21%
COc1ccccc1NC(=O)Oc1cccc(OC(=O)c2ccccc2)c1	71µM*	-9%	.	-2	25%	-13%
CC(C)C[C@H](NC(=O)[C@H](Cc1ccccc1)NC(=O)CNC(=O)[C@H](CO)NC(=O)[C@@H](N)Cc1ccc(O)cc1)C(=O)N[C@H](C(=O)O)[C@H](C)O	23%[59 µM]	.	.	.	.	.
COc1cccc(CNCCc2ccccc2)c1OC	5%	-11%	16	3	8%	-12%
COc1cc2c(cc1O)C(Cc1ccc(O)cc1)NCC2 (stereo not drawn)	79µM*	-29%	-3	0	36%	-13%
FC(F)(F)c1nc(N2CCN(c3ccccc3)CC2)nc2c1CCCCC2	43%[59 µM]	4%	8	9	55%	21%
C[N+](C)(C)CCOC(=O)CBr	25µM*!	11%	9	5	15%	-18%
Cc1cccc(N2C(=O)NC(=O)/C(=C\c3cnc(-c4ccccc4)nc3)C2=O)c1	7.1µM*	-3%	19	-4	11%	?
CC(=O)c1c(O)n(C)c(=S)n(-c2ccccc2)c1=O	24%[59 µM]	1%	3	2	31%	-7%
SMILES	G9a block	BAZ2B inh	CtBP-E1A inh	Six1-Eya2 inh	HP1b chromo inh	JMJD2A Tudor
COc1ccc(NC(=O)CCn2cc(C)c3ccccc32)cc1	?	?	1	-15	-1%	?
Cc1ccc(NC(=O)COC(=O)CCc2c[nH]c3ccccc23)cc1[N+](=O)[O-]	40µM*	?	?	?	-23%	?
N[C@@H](CCl)C(=O)O	21µM*	.	4	0	10%	?
CC(C)c1ccc(N2C(=O)NC(=O)/C(=C\c3cnc(-c4ccccc4)nc3)C2=O)cc1	?	-29%	-8	2	?	-12%[11.4 µM]
N[C@@H](Cc1cc(I)c(O)c(I)c1)C(=O)O	6.3µM*!	7%	-26	-24	?	11µM*
COc1cccc(CCNCc2c(F)cccc2F)c1	7.9µM*	40µM*	.	5	?	?
Fc1ccc(CNCCc2c[nH]c3ccccc23)cc1	?	?	-15	-17	26%	?
C[n+]1ccc(-c2ccccc2)c2ccccc21	25%[2.33 µM]	8%	0	0	29%	-30%
O[C@@H]1CCCC[C@@H]1N1CCC(c2ccccc2)CC1	22%[59 µM]	.	.	.	.	.
O=C1NC(=O)N(CCC2=CCCCC2)C(=O)/C1=C\c1cccs1	?	?	6	-4	24%	?
COc1ccccc1CCNCc1cc2c(cc1[N+](=O)[O-])OCO2	25µM*	50µM*	-12	-6	-55%	3.5µM*
COP(=O)(OC)[C@@H](O)C(Cl)(Cl)Cl	31%[21.5 µM]	.	.	.	.	.
COc1ccc(OC)c(N2C(=O)NC(=O)C3(Cc4cc(C)ccc4N(C)C3)C2=O)c1 (stereo not drawn)	8.9µM*	-3%	-11	-1	11%	-29%
CCOc1ccc(CN(CCc2ccc3c(c2)OCO3)Cc2cc(OC)ccc2O)cc1	3.2µM*	?	.	.	?	22µM*
C=CCN1CC[C@]23c4c5ccc(O)c4O[C@@H]2/C(=N/N=C2\CC[C@@]4(O)C6Cc7ccc(O)c8c7[C@@]4(CCN6CC=C)[C@@H]2O8)CC[C@@]3(O)C1C5	13µM*!	.	.	.	.	.
CCOc1ccc(N2C(=O)CC(=O)NC2=O)cc1	-8%[0.501 µM]	-6%	12	9	38%	-3%
CC[C@H]1CN(C)C[C@@]2(C(=O)OC)Cc3c([nH]c4ccccc34)C(=O)C[C@@H]12	.	.	5	10	27%	-7%
O=C1NC(=O)N(CCc2ccc(F)cc2)C(=O)/C1=C/c1ccco1	10µM*	10µM*	-5	?	35µM*	40µM*
NC(CCP(=O)(O)O)C(=O)O (stereo not drawn)	-11%[59 µM]	.	.	.	.	.
N#CCCn1cc(C=C2C(=O)NC(=O)NC2=O)c(-c2ccccc2)n1	?	4%	3	0	59%	2%
